Bioassay records deposited in PubChem BioAssay by The Scripps Research Institute Molecular Screening Center.
ssDAF-12 act = S. stercoralis DAF-12 nuclear receptor activators, primary screen, cell-based, luminescence, HEK293, GRIP1 co-expression, lit1-tk-luc; Nuclear hormone receptor DAF-12 (Strongyloides stercoralis); HEK293 ssDAF-12/GRIP1 lit1-tk-luc reporter; % of 3 µM dafachronic acid response; activation, % at 6.8 µM; 1% of 370,000 active;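 active means activation above the mean over all tested compounds plus 3 SD, cut at about 0.9% in these data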;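 further: 0% = DMSO-only wells and 100% = 3 µM delta7-dafachronic acid wells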
hcDAF12 agonist = H. contortus DAF-12 nuclear receptor activators, primary screen, cell-based, luminescence, HEK293, lit1-tk-luc reporter; HEK293 hcDAF-12 lit1-tk-luc reporter; 0% DMSO, 100% Δ7-dafachronic acid; activation, % at 6.8 µM; 1.4% of 370,000 active;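 active means activation above the mean of all tested compounds plus 3 SD, cut at about 5.5% in these data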;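 further: 100% = response to 3 µM Δ7-dafachronic acid high control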
DAX1 inh-1 = DAX1 (NR0B1) inhibitors on StAR promoter, primary screen, cell-based, luminescence, SF-1 (NR5A1), full-length DAX-1; HEK293T StAR-luciferase reporter, SF-1/DAX-1 repression relief; inhibition, % at 6.8 µM; 1.1% of 370,000 active; AID 652010, 2013;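 active means inhibition above the mean over all tested compounds plus 3 SD, cut at about 3.6% in these data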;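 further: 0% = DAX-1 cells with DMSO and 100% = cells lacking DAX-1 with DMSO; higher inhibition means more luminescence from relief of DAX-1 repression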
hgDAF12 agonist = H. glycines DAF-12 receptor agonists, primary screen, cell-based, luminescence, HEK293, GAL4 fusion, UAS-luciferase; Nuclear hormone receptor DAF-12 (Heterodera glycines), GAL4 fusion; HEK293 GAL4-hgDAF12 UAS-luciferase reporter, agonist luminescence; normalized to butyrate control; activation, % at 6.8 µM; 1.8% of 370,000 active;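 active means activation above a cutoff set at the mean of all screened compounds plus 3 SD, cut at about 10% in these data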;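 further: 0% = DMSO wells and 100% = sodium butyrate wells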
DAX1 inh-2 = DAX1 (NR0B1) inhibitors, primary screen, cell-based, HEK293, Gal4-DAX1, luciferase luminescence; 0.99% of 340,000 active; HEK293 Gal4-DAX1 luciferase reporter; AID 504766, 2011; inhibition, % at 6.75 µM; Nuclear receptor subfamily 0 group B member 1 (Homo sapiens), P51843;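 active means inhibition above the mean over all tested compounds plus 3 SD, cut at about 4.2% in these data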;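 further: 0% = DAX1-transfected cells with DMSO and 100% = empty-vector control cells with DMSO; inhibition shows as a rise in luminescence from relieved DAX1 repression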
Target sequence (P51843 207-470 limits assumed): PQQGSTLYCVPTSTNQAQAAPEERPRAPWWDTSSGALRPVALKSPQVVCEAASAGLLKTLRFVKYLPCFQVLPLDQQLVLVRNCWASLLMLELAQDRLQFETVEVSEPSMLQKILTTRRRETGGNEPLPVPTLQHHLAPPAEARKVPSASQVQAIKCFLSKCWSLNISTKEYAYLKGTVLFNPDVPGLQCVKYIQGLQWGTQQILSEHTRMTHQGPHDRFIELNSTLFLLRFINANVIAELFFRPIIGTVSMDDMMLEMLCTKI
LXRb hcDAF ctr = LXR agonists, Gal4 luciferase reporter, confirmation, counter-screen for hcDAF-12 agonist project, cell-based, luminescence, HEK293, H. contortus campaign. 3,400 tested, under 10 active. shares compounds with hcDAF12 agonist. activation, % at 6.8 µM. HEK293 Gal4-LXR tk-luc reporter, 24 h; normalized: DMSO 0%, positive control 100%;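 active means mean percent activation of the reporter above a cutoff set as the average over tested compounds plus their standard deviation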
Target sequence (P55055 whole entry, looked up, the tested form may be a part): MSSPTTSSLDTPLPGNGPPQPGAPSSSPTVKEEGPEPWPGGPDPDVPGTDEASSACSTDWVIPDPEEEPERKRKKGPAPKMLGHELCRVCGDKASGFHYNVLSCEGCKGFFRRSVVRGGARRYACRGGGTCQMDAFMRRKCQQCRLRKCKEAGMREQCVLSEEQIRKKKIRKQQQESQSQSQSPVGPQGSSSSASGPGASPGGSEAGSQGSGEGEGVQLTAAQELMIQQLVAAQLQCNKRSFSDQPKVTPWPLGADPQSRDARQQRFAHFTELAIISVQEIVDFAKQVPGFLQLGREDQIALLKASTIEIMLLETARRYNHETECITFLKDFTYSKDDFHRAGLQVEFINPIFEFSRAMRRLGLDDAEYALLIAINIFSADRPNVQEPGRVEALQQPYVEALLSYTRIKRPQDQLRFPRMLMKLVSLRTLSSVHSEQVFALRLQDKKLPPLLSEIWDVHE
hcDAF12 ag = H. contortus DAF-12 receptor agonists, confirmation, cell-based, luminescence, HEK293, lit1-tk-luc, triplicate; shares compounds with hcDAF12 agonist; HEK293 hcDAF-12 lit1-tk-luc reporter; % of Δ7-dafachronic acid response; activation, % at 6.8 µM; 61% of 3,400 active;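 active means mean activation across triplicate tests above the threshold derived from the earlier primary screen, cut at about 5.5% in these data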;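 further: 0% = DMSO only wells and 100% = 3 µM Δ7-dafachronic acid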
hgDAF12 conf = H. glycines DAF-12 receptor agonists, confirmation, cell-based, luminescence, HEK293, GAL4-LBD fusion. 80% of 3,300 active. shares compounds with hgDAF12 agonist. AID 743050, 2013. HEK293 GAL4-hgDAF12 luciferase reporter, agonist mode; percent of butyrate response. activation, % at 6.8 µM;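 active means mean activation over triplicate wells above the hit cutoff derived from the earlier primary screen, cut at about 11% in these data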;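 further: 0% = DMSO low control and 100% = 2 mM sodium butyrate high control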
LXR ag 2 = LXR agonists, Gal4 luciferase reporter, confirmation, counter-screen for hgDAF-12 agonist project, cell-based, luminescence, HEK293, H. glycines campaign; shares compounds with hgDAF12 agonist; 3,300 tested, under 10 active; 24 h; activation, % at 6.8 µM; AID 743051, 2013;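 active means mean activation of the triplicate above a set limit carried over from the primary screen, none filed active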
The depositor's hits bear a star; . = not tested or not shown. Most compounds without a hit are left out; they make up all but 4.1% or so of the library.

SMILES | ssDAF-12 act | hcDAF12 agonist | DAX1 inh-1 | hgDAF12 agonist | DAX1 inh-2 | hgDAF12 conf | LXR ag 2 | others
Cc1ccc2[nH]cc(CCNC(=O)c3ccc4c(c3)OCO4)c2c1 | -1.2 | -1.8 | -0.3 | 1.2 | -0.7 | . | .
COc1ccc(-c2nnc(SCC(=O)NN=C(C)c3cccc4ccccc34)n2-c2ccc(C)cc2)cc1 | -1.8 | 0.4 | -0.7 | -3.2 | . | . | .
O=S1(=O)c2ccc(N3CCSCC3)cc2Oc2ccccc2CN1Cc1cn(Cc2ccc(Cl)cc2)nn1 | -1.5 | -0.5 | -1.0 | -1.6 | . | . | .
C/C(=N\NC(=O)c1cc(C)[nH]n1)c1cccs1 | 0.3 | 4.0 | 4.5* | 16.5* | 2.1 | 13.8* | 0.6
CCOC(=O)c1ccc2nc(C)c3c(c2c1)OC(C)C3 (stereo not drawn) | -1.6 | 0.6 | -0.1 | -0.2 | -2.0 | . | .
COc1cc2c(cc1OC)[C@](C)(c1ccccc1)C[C@@H]2NCC=C(C)C | -0.8 | -0.8 | -0.2 | -0.2 | . | . | .
Cc1cc(C(=O)CSc2ncccn2)c(C)n1Cc1ccco1 | 0.9* | 5.5 | 3.5 | 17.1* | 0.5 | 17.6* | 0.7
Cc1ccccc1NC(=O)NCCc1c[nH]c2ccccc12 | -0.7 | -2.2 | -0.6 | -2.9 | -1.6 | . | .
CCCc1nc2ccc(C)cn2c1Cc1ccc(C)cc1 | -0.2 | 4.5 | 1.3 | 13.8* | . | 9.3 | 0.5
C=CCn1c(Br)nc2c1c(=O)[nH]c(=O)n2C | -1.2 | -0.6 | -0.3 | 2.0 | 2.4 | . | .
CC(=Nc1cccc(C)c1)c1sc2ccccc2c1O | 4.0* | 15.5* | 2.0 | 14.3* | 3.8 | 25.1* | 0.9 | LXRb hcDAF ctr=1.2;hcDAF12 ag=13.0*
COc1ccccc1/C=C/c1ccc2cccc(O)c2n1 | 0.0 | 5.5 | 0.7 | 4.6 | 2.5 | . | .
COc1ccc(CCNc2nc3ccccc3n3cnnc23)cc1OC | -0.9 | -0.1 | 0.1 | -2.0 | 2.7 | . | .
COc1cc(SC)ccc1C(=O)Nc1ccc2ncccc2c1 | 2.4* | 3.8 | 3.1 | 15.3* | 1.5 | 16.9* | 1.1
O=C(OCc1cc([N+](=O)[O-])cc2c1OCOC2)c1ccc2ccccc2n1 | -1.7 | 0.8 | 0.2 | 2.4 | -0.3 | . | .
Cc1ccc2nc(NC(=O)c3ccccc3F)sc2c1 | 1.6* | 12.7* | 1.7 | 18.7* | -1.3 | 20.3* | 1.3 | LXRb hcDAF ctr=1.9;hcDAF12 ag=14.9*
Cc1ccc2c(c1)N=C(c1ccccc1)CC(C(Cl)Cl)=N2 | 1.8* | 15.3* | 1.9 | 13.6* | -1.4 | 19.1* | 1.0 | LXRb hcDAF ctr=0.8;hcDAF12 ag=8.1*
COc1ccc(C2CC(c3cccs3)=NN2S(C)(=O)=O)cc1 (stereo not drawn) | -1.6 | 1.7 | 1.4 | 3.4 | 2.0 | . | .
CCOc1ccc(OCc2cccc(C(=O)N/N=C/c3cccnc3)c2)cc1 | 0.1 | 4.3 | 3.7* | 15.0* | -6.5 | 19.1* | 0.7
Cc1ccc(C2=NNC3(CCOC(C)(C)C3)S2)cc1 (stereo not drawn) | 1.0* | 10.7* | 4.0* | 16.9* | 2.2 | 5.6 | 0.4
Cc1cccc(/C=c2\s/c(=C\C(=O)C(C)(C)C)[nH]c2=O)c1 | -1.5 | 0.9 | -0.5 | 1.0 | 1.0 | . | .
Cn1c(=O)c2c(-c3ccccc3)n(-c3ccccc3S)cc2n(C)c1=O | -1.4 | -0.8 | 0.2 | 0.4 | -0.2 | . | .
O=C(Nc1nsc(-c2ccccc2)n1)c1ccc(F)cc1 | -0.5 | 2.7 | 2.6 | 16.4* | 2.6 | 10.2 | 0.4
NC(=O)c1ccsc1NC(=O)c1cccs1 | -1.4 | 3.0 | 1.7 | 3.6 | 0.1 | . | .
COc1cccc(CSc2nc3ccncc3[nH]2)c1 | 0.4 | 2.3 | 2.6 | 15.2* | -1.2 | 13.8* | 0.5
SMILES | ssDAF-12 act | hcDAF12 agonist | DAX1 inh-1 | hgDAF12 agonist | DAX1 inh-2 | hgDAF12 conf | LXR ag 2 | others
O=C(N/N=C/c1c(Cl)cccc1Cl)c1cccc(F)c1 | . | . | . | . | 0.3 | . | .
COc1cccc(/C(O)=C2/C(=O)C(=O)N(CCN(C)C)C2c2ccccn2)c1 (stereo not drawn) | -0.7 | 0.3 | 0.3 | 0.5 | 1.1 | . | .
Cc1ccc(N/C=C(/C#N)c2ccsc2)cc1C | 1.5* | 7.2* | 2.2 | 15.3* | 3.4 | 21.8* | 1.0 | LXRb hcDAF ctr=1.4;hcDAF12 ag=8.1*
O=C(Nc1ccc2c(c1)CCC2)c1ccc(Cl)nc1 | 1.2* | 7.7* | 3.8* | 19.1* | 4.7* | 20.6* | 0.9 | LXRb hcDAF ctr=1.3;hcDAF12 ag=9.3*
COc1ccccc1N1CCN(N=Cc2ccccc2Br)CC1 | -1.3 | 0.2 | -0.6 | 0.5 | . | . | .
COc1ccc2nc(NC(=O)c3ccccc3F)sc2c1 | 0.0 | 6.9* | 2.6 | 15.8* | 1.8 | 21.0* | 1.1 | LXRb hcDAF ctr=1.9;hcDAF12 ag=6.2*
Cc1ccccc1-c1cccc2[nH]c3c(c12)CCN1C(=O)[C@H]2[C@H](C)ON(C)[C@H]2C[C@@H]31 | -1.0 | -2.8 | -0.5 | -0.9 | . | . | .
O=C(NCCc1c[nH]c2ccccc12)c1ccc2c(c1)OCO2 | 1.3* | 11.4* | 2.1 | 15.4* | 2.3 | 17.9* | 0.7 | LXRb hcDAF ctr=1.2;hcDAF12 ag=9.8*
CC1=CN2C(=N)/C(=C/c3ccc(C)o3)C(=O)N=C2S1 | 0.2 | 14.9* | 4.0* | 20.1* | 1.7 | 11.6* | 0.8 | LXRb hcDAF ctr=1.2;hcDAF12 ag=5.4
COC(=O)C1=C(C)N(CC(C)C)C(=S)NC1c1cccc(OC)c1 (stereo not drawn) | -1.2 | -1.7 | 0.0 | -1.1 | . | . | .
CCCC1CCC(c2ccc(OCC)cc2)=CC1=O (stereo not drawn) | -0.3 | 0.8 | 1.5 | 14.1* | 3.3 | 15.7* | 0.8
Cc1nc(-c2ccc(NC(=O)c3ccccc3C)cc2)cs1 | -0.1 | 1.5 | 2.0 | 20.0* | 0.6 | 15.7* | 0.7
